Source: PubChem
In the library only some 19% were active in any assay of this set; here they are far more common.
TDP1 inh: blocks human tyrosyl-DNA phosphodiesterase 1. AID 485290. recombinant TDP1, AlphaScreen DNA substrate cleavage. actives 0.28% (n = 350,000). Q9NUW8. Potency, µM (top dose mostly 130 µM), hits mostly inhibitors; also: nearly all actives have a fitted effect of over 40% in size
Target sequence (Q9NUW8 whole entry, looked up): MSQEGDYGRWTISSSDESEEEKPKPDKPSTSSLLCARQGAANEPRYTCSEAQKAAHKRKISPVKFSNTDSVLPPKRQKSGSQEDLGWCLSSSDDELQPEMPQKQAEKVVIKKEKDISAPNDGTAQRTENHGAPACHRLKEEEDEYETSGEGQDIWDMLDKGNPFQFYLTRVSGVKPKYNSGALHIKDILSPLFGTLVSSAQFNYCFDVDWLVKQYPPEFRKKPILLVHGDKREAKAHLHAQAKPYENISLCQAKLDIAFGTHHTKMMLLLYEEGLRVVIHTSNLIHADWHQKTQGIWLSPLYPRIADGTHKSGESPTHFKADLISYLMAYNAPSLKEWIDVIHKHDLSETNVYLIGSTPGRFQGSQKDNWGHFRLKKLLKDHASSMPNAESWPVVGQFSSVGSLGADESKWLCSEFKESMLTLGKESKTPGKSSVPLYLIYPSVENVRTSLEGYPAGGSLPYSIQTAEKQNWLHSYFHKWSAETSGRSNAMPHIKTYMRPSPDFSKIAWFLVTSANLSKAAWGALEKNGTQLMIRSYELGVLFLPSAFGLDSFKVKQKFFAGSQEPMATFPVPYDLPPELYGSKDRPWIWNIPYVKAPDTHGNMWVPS
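Recombinant human Tdp1 (E. coli-expressed, 1 nM final) preincubated with compounds 15 min at room temperature, then 5'-biotin/3'-phosphotyrosine-FITC DNA substrate (15 nM final) added for 5 min. AlphaScreen beads (10 ug/ml final) added 10 min; cleavage lowers signal.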
TDP1 cell CPT: DT40-hTDP1 cell growth loss with CPT | chicken DT40 Tdp1-/-;hTDP1 cells + 20 nM CPT, ATP luminescence, 48 h | Potency, µM (titrated, usually from 46.2 µM), actives largely listed as inhibitors | actives 12% (n = 420,000) | AID 686979; also: nearly all actives have a fitted effect of over 55% in size
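Chicken DT40 Tdp1-/- cells complemented with human TDP1, 400 cells/well, exposed to compounds plus 20 nM camptothecin for at least 48 h at 37 C; viability read as ATP content by CellTiter-Glo luminescence.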
ELG1 DNA repair: inhibitors of ELG1-dependent DNA repair in HEK293T cells | HEK293T ELG1-luciferase reporter, luminescence, 16 h; DNA damage induced by 5-fluorouridine | Potency, µM (doses to about 46.1 µM), most hits filed as inhibitors | actives 2.3% (n = 330,000) | AID 504467; also: nearly all actives have a fitted effect of over 55% in size
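DMSO vehicle served as the neutral condition. Each well held 2,000 cells given 5-fluorouridine plus compound; after 16 hr at 37 °C/5% CO2, ONE-Glo was added and luciferase measured 30 min later.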
TDP1 cell noCPT: qHTS for Inhibitors of human tyrosyl-DNA phosphodiesterase 1 (TDP1): qHTS in cells in absence of CPT; Potency, µM (highest dose often 46.2 µM), hits mostly inhibitors; actives 15% (n = 420,000); DT40 Tdp1-/- hTDP1 cells, no CPT, ATP luminescence, 48 h; AID 686978, 2013; also: nearly all actives have a fitted effect of over 55% in size
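No-CPT arm: Tdp1-/-;hTDP1 DT40 cells (400/well) plus compounds, incubated ≥48 hr at 37 °C. Readout CellTiter-Glo luminescence.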
IL1B secr inh: inflammasome signaling inhibition, IL-1 beta readout; activity change, % at 57.5 µM; THP-1 LPS/ATP IL-1B secretion, AlphaLISA, 16 h; hits give low values; actives 4.7% (n = 360,000); in the data active = activity change below about -50%; inconclusive = mostly about -30% to -49%
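Secreted IL-1B measured by AlphaLISA bead assay after 16 h compound exposure of THP-1 cells; compounds (final up to 57.5 uM) added 1 h before LPS (250 ng/mL) and ATP (1.25 mM) stimulation; lower signal means less secretion.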
Giardia killer: kills Giardia lamblia. AID 540267. activity change, % at 7.66 µM, hits read low. actives 0.15% (n = 340,000). Giardia lamblia trophozoite viability; in the data active = activity change below about -80%; inconclusive = between about -30% and that limit;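 also: parasites exposed to compound for two days anaerobically before the ATP read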
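Compounds were tested on trophozoites seeded at 100 cells/well and held 48 hrs at 37 deg C anaerobically. An ATP-based luminescent kit measured the remaining live cells.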
Numbers stand for hits; i = inactive; ? = inconclusive; nt = no result shown; [ ] = another dose, or the depositor's remark. Unless noted, calls follow the shape of the dose curve; as a rule, active = well fitted curve in the direction sought with a large enough effect; inconclusive = small, poorly fitted or top-dose-only effect, or another doubt; inactive = no such curve, though single readings can be large; an effect the other way counts as inactive or inconclusive.

SMILES	TDP1 inh	TDP1 cell CPT	ELG1 DNA repair	TDP1 cell noCPT	IL1B secr inh	Giardia killer
CCc1ccc(-n2c(C)nc3cc(C(=O)NCCc4ccccc4)ccc32)cc1	i	21µM	nt	?	nt	nt
CON(C)C(=O)c1nnc2c3ccccc3n(S(=O)(=O)c3ccc(C)cc3)c2n1	i[21 µM]	nt	nt	nt	nt	nt
O=C(c1ccc(-c2cccc([N+](=O)[O-])c2)o1)N1CCN(c2ccc([N+](=O)[O-])cc2)CC1	i	6.51µM	i	4.11µM	i	i
COc1cc(=O)n2c(c1C(=O)N(C)Cc1nccs1)CCN(Cc1cccc(F)c1F)CC2	nt	i	nt	i	nt	nt
COc1ccc(C2Nc3ccccc3C(=O)N2Cc2ccccc2)cc1Oc1ccc(NC(C)=O)cc1 (centres undefined)	i	nt	nt	nt	nt	nt
COc1ccc(CNC(=O)c2ccc(-c3ccc(F)c(F)c3)c3ccoc23)cc1OC	nt	20.6µM	nt	14.6µM	i	nt
C/C(=N\NC(=O)NC1CCCCC1)c1ccco1	i	i	?	i	i	i
Cc1ccc(-n2cc(CN3CCN(C(=O)c4ncn[nH]4)CC3)c(-c3ccc(F)cc3)n2)cc1	i	?	21µM	23µM	-59	i
CC(=O)N1C2=CCCC3CCCCC23c2ccccc21 (centres undefined)	nt	21µM	nt	26µM	i	i
COc1ccc(NC(=O)COC(=O)c2c3c(nc4ccccc24)CCCC3)cc1	i	?	16µM	?	?	i
CCc1ccccc1NC(=O)C(=O)NCCc1sc(-c2cccc(F)c2)nc1C	i	?	nt	?	nt	nt
COCCCNC(=O)/C=C/c1ccc(Cl)cc1Cl	i	i	?	?	i	i
CN(C(=O)c1cccc(NC(=O)Cc2ccc(NC(=O)C3CCN(C(=O)C4CCCCC4)CC3)cc2)c1)C1CCCC1	nt	?	nt	?	i	i
OC1(c2ccccc2)CN(c2ccccc2)C2=[N+]1CCS2 (centres undefined)	i	?	i	i	-66.4	i
Cc1ccccc1C(=O)Nc1sc2c(c1C(=O)N1CCCCC1)CCC(C)C2 (centres undefined)	nt	18µM	nt	?	nt	nt
COc1ccc2c(c1)O[C@@H](c1ccc3c(c1)OCO3)[C@H](OC(=O)NCc1ccc3c(c1)OCO3)C2=O	i	nt	nt	nt	nt	nt
CCN(CC)c1ccc(NC(=O)CN2CCN(c3ccccc3OC)CC2)cc1	i	20.6µM	nt	16.4µM	nt	nt
O=c1[nH]c(N2CCN(c3ccccc3)CC2)nc2c1CCC2	i	i	i	?	i	i
O=C(c1ccccc1OCc1ccc(Cl)cc1)N1CCN(c2ccccn2)CC1	i	23µM	i	?	i	i
COc1ccccc1N1C(=O)C=C(Sc2nc(C)cc(C)n2)C1=O	i	1.16µM	i	2.31µM	i	i
COc1ccc(-c2cn3cccnc3n2)cc1NC(=O)C(C)Oc1ccccc1 (centres undefined)	i	?	?	?	i	i
Cc1ccccc1C1NC(c2ccccc2C)C([N+](=O)[O-])C(C)(C)C1[N+](=O)[O-] (centres undefined)	i	i	?	i	i	i
COC(=O)C1=C(C)N(C2CCCCC2)C(=O)/C1=C\c1cccs1	i	?	i	?	i	i
CC1(C(=O)NS(=O)(=O)c2cccc(Cl)c2)CCN1C(=O)Cc1ccsc1 (centres undefined)	nt	i	nt	i	i	nt
CCCN1CNc2c(c(=O)[nH]c(=S)n2CCc2cc(Cl)cc(Cl)c2)C1	i	5.6µM	nt	4µM	nt	i
SMILES	TDP1 inh	TDP1 cell CPT	ELG1 DNA repair	TDP1 cell noCPT	IL1B secr inh	Giardia killer
CC(C)n1nc(C(=O)NCc2ccc3c(c2)OCO3)c2ccccc2c1=O	i	16.4µM	i	20.6µM	i	i
S=C(NCc1ccccn1)Nc1ccc(Cl)c(Cl)c1	i	16µM	i	?	-63	i
COC(=O)CSc1nc2sc3c(c2c(=O)n1-c1ccccc1)CCN(C)C3	i	i	i	?	i	i
CN(C(=O)CSc1nc2ccc(NC(=O)c3cccc(F)c3)cc2s1)c1ccccc1	i	8.2µM	nt	6.51µM	nt	nt
C[C@@H]1[C@H](C)CC[C@@]2(C(=O)O[C@H]3O[C@@H](CO[C@H]4O[C@@H](CO)[C@@H](O[C@H]5O[C@@H](C)[C@@H](O)[C@@H](O)[C@@H]5O)[C@@H](O)[C@@H]4O)[C@@H](O)[C@@H](O)[C@@H]3O)CC[C@]3(C)C(=CC[C@H]4[C@@]5(C)C[C@@H](O)[C@@H](O)[C@](C)(CO)[C@@H]5CC[C@@]43C)[C@@H]12	i[21 µM]	nt	nt	nt	nt	nt
CCNC(=O)CC1C(=O)N(c2cccc(C)c2)C(=O)N1CCC(C)C (centres undefined)	nt	i	i	i	i	i
Cc1ccc(C(=O)NC2CC(C)(C)NC(C)(C)C2)cc1	nt	i	i	i	i	i
CCCCCC(=O)Nc1cc(S(=O)(=O)N2CCOCC2)ccc1Oc1ccc(OCC)cc1	nt	?	?	?	i	i
COc1ccc(C(C)=O)cc1Cn1c(C)c(C(=O)NCc2ccc(C(C)C)cc2)sc1=O	nt	?	nt	?	i	nt
CCOc1ccccc1C(=O)N1CCc2cc(OC)c(OC)cc2C1COc1ccc2c(C)cc(=O)oc2c1 (centres undefined)	i	?	nt	9.2µM	nt	nt
CCc1nc2c(OCc3ccc(Cl)cc3)cccn2c1N(C)C(=O)c1ccncc1	nt	20.6µM	nt	20.6µM	i	nt
C=CC[N@@+]12CC[C@@]34c5ccccc5N5/C=C6/[C@H]7C[C@H]8[C@@]9(CC[N@@+]8(CC=C)C/C7=C/CO)c7ccccc7N(/C=C(/[C@@H](C[C@@H]31)/C(=C\CO)C2)[C@H]54)[C@@H]69	nt	i	nt	i	nt	nt
CSCCC(=O)N1CCC(CCC(=O)NC2CC2)CC1	i	i	i	i	i	i
COc1ccccc1NC(=O)Cc1csc(NC(=O)c2ccccc2)n1	i	?	?	?	i	i
COc1ccc(NC(=O)c2[nH]c(C)c(C(C)=O)c2C)cc1Cl	i	2.1µM	?	?	i	i
CC(Oc1ccccc1)C(=O)Nc1ccccc1C(=O)OCc1cc(=O)n2nc(C3CC3)sc2n1 (centres undefined)	i	3.7µM	nt	7.3µM	nt	nt
O=C1CC(c2ccco2)Cc2[nH]c(=O)c(C(=O)Nc3ccccc3)cc21 (centres undefined)	nt	?	nt	10µM	nt	nt
CCn1c(=O)c2cc(C(=O)N(CCN(C)C)Cc3ccccc3)sc2c2ccccc21	i	i	nt	21µM	nt	nt
CCOC(=O)c1c(SCCN2CCCC2)n(-c2ccccc2)c(=S)n(-c2ccccc2)c1=O	nt	4.6µM	nt	5.2µM	-111	i
CC(C)(C)N(Cc1ccccc1)C(=O)CCc1ccccc1	i	?	?	?	i	i
Nc1nc2ccc(S(=O)(=O)N3CCCCC3)cc2s1	i	8.2µM	i	9.2µM	-106	i
CC1(C)[C@@H](OC(=O)CCC(=O)O)CC[C@]2(C)[C@H]3C(=O)C=C4[C@@H]5C[C@@](C)(C(=O)O)CC[C@]5(C)CC[C@@]4(C)[C@]3(C)CC[C@@H]12	nt	i	nt	i	nt	nt
CCN1C(=O)[C@H]2[C@H]3[C@H](O)[C@H](O)C/C(=N/O[C@@H]4O[C@H](COC(C)=O)[C@@H](OC(C)=O)[C@H](OC(C)=O)[C@H]4OC(C)=O)[C@@H]3CC[C@@H]2C1=O	i[21 µM]	nt	nt	nt	nt	nt
CCN(CC)C(=O)c1ccc(COc2ccccc2Cl)cc1	i	?	i	?	-58.8	i
CN(CC(=O)NC1CCCc2ccccc21)S(=O)(=O)c1cccs1 (centres undefined)	i	?	i	i	i	i
Cc1cccc(C)c1-n1nnnc1C1c2ccccc2C(=O)N1CCc1ccccc1F (centres undefined)	nt	?	nt	16µM	i	nt
CCOc1ccc(-n2c(=S)sc3c(=O)[nH]c(SCC(=O)C(C)(C)C)nc32)cc1	i	26µM	15µM	18µM	i	i
